Assay results taken from ChEMBL document CHEMBL1157539, “Thousands of chemical starting points for antimalarial lead identification” (Nature, 2010).

Each compound was assayed on Plasmodium falciparum (assay: GSK_TCMDC: Inhibition of Plasmodium falciparum Dd2 in whole red blood cells, using parasite LDH activity as an index of growth. Test compounds present at 2uM).
Format: functional
`COC(=O)c1ccc2nc(-c3ccc(C(=O)NC4CCN(Cc5ccccc5)CC4)s3)[nH]c2c1` gave an Inhibition of 71%.
Compound `COc1ccc(CNc2nc(NCc3ccc(C(F)(F)F)cc3)c3cc(OC)c(OC)cc3n2)cc1OC` has an Inhibition of 100%.
With `O=C(NC1CCCCN(Cc2ccccc2O)C1)c1cccc(C(F)(F)F)c1.O=C(O)C(F)(F)F` (centres undefined) the Inhibition was 64%.
`CCN(CC)/C(=N/C(=N)NCc1ccc(Cl)cc1Cl)NCCCCCCN/C(=N\C(=N)NCc1ccc(Cl)cc1Cl)N(CC)CC` was tested, and the Inhibition was 99%.
In the case of `CCCn1c(O)nnc1SCC(=O)Nc1cc(Cl)ccc1Cl`, the Inhibition was 53%.

What follows are compounds tested on HepG2 (assay: GSK_TCMDC: Percent inhibition of human HepG2 cell line. Test compounds present at 10uM.).
Format: functional
In the case of `CN1CC[C@@H](Oc2cc(C(=O)NCc3ccc(Cl)c(Cl)c3)ccc2C(F)(F)F)C1.Cl`, the Inhibition was 8%.
For `CC(C)(C)Oc1ccc(C[C@@H]2NC3(C(=O)N(Cc4ccc(Cl)c(Cl)c4)c4ccccc43)C3C(=O)N(c4ccc(Br)cc4)C(=O)C32)cc1` (some centres undefined), the Inhibition was 1%.
`CC(C)Cc1nc(N2CCOCC2)c2nnn(Cc3ccccc3)c2n1` gave an Inhibition of 7%.
`CN(C(=O)Cc1ccc(Cl)c(Cl)c1)C1CCN(CCCCCNC(=O)/C=C/c2ccc(Cl)c(Cl)c2)CC1` was tested, and the Inhibition was 87%.
`Br.C=CCc1cccc(C)c1OCCCON1C(=N)N=C(N)NC1(C)C` gave an Inhibition of 65%.
`CCNC(=O)Nc1ccc(-c2cccc(-c3nc4cccc(C)c4[nH]3)c2)cc1` showed an Inhibition of 16%.
Work on `COc1ccc(CCNCC(O)COc2nccc3c(S(=O)(=O)N4CCCNCC4)cccc23)cc1OC.Cl` (centres undefined) yielded an Inhibition of 59%.
`Nc1nc(N)c2cc(C(F)(F)F)ccc2n1` was tested, and the Inhibition was 8%.
For `O=C(Nc1ccc(Cn2ncc(N3CCCNCC3)c(Cl)c2=O)cc1)Nc1cc(C(F)(F)F)cc(C(F)(F)F)c1.O=C(O)C(F)(F)F`, the Inhibition was 25%.
`CC(=O)Nc1ccc2[nH]cc(C3CCN(CC4CCC(NC(=O)/C=C/c5ccccc5Cl)CC4)CC3)c2n1` (centres undefined) showed an Inhibition of 16%.
`CCCCOC(=O)NCCCC[C@H](NC(=O)OC(C)(C)C)C(=O)N[C@H](C(=O)OC(c1ccccc1)c1ccccc1)[C@H]1O[C@@H](n2ccc(=O)[nH]c2=O)[C@@H]2OC(C)(C)O[C@@H]21` gave an Inhibition of 7%.
`O=C(Nc1cccc(CN2CCCN(Cc3ccsc3)CC2)c1)c1ccc(-c2ccccc2)cc1.O=C(O)C(F)(F)F` gave an Inhibition of 30%.
In the case of `Cl.O=C(Oc1ccc(C2CNCCc3c2cc(OC(=O)c2ccc(O)cc2)c(OC(=O)c2ccc(O)cc2)c3Cl)cc1)c1ccc(O)cc1` (centres undefined), the Inhibition was 0%.
`O=C(Cn1c(CCc2cccc(F)c2F)nc(=O)c2ccccc21)N(CCCN1CCCC1)Cc1ccc(-c2ccc(C(F)(F)F)cc2)cc1.O=C(O)C(O)C(O)C(=O)O` was tested, and the Inhibition was 54%.
Work on `COc1ccc2ncc(F)c([C@@H](O)CN3CCC(NCc4cc5c(cn4)OCS5)CC3)c2c1.Cl` yielded an Inhibition of 16%.
Work on `O=C(NCCCN1CCC(N2CCCCC2)CC1)c1ccc(N2CCOc3ccccc32)s1` yielded an Inhibition of 37%.
`Cc1ccc(Cn2nc(N3CCNCC3)ccc2=O)cc1NC(=O)Nc1ccc(-c2ccccc2)cc1.O=C(O)C(F)(F)F` was tested, and the Inhibition was 46%.
`CCN(CC)CCN(Cc1ccc(-c2ccc(Cl)s2)cc1)C(=O)Cn1c(CCc2cccc(F)c2F)nc(=O)c2ccccc21.O=C(O)C(O)C(O)C(=O)O` showed an Inhibition of 24%.
`COC(=O)C1(NC(=O)c2ccc(-n3nc(C)c(-c4ccccc4)c3N)cc2)CCCC1` was tested, and the Inhibition was 9%.
`Cc1ccccc1CNc1noc(-c2sccc2Br)n1` showed an Inhibition of 0%.
In the case of `N=C(N)c1ccc(NC(=O)c2cc(Sc3ccc(O)c(C(=O)Nc4ccc(C(=N)N)cc4)c3)ccc2O)cc1`, the Inhibition was 11%.
`O=C(NCCCc1ccccc1)c1csc(C2CCCN(C(=O)c3ccc(O)c(-c4cccc5ccccc45)c3)C2)n1` (centres undefined) showed an Inhibition of 3%.
Compound `Cc1ccc(C2CC(c3cccs3)=NN2C(=O)c2ccc(Br)o2)cc1` (centres undefined) has an Inhibition of 11%.
`CCCNC(=O)c1cncc(-c2ccc(CNC3Cc4ccccc4C3)cc2)c1.O=C(O)C(F)(F)F` showed an Inhibition of 9%.
Work on `COc1ccc(CCNC(=O)c2ccccc2O)cc1-c1ccc(C(C)(C)C)cc1` yielded an Inhibition of 25%.
`O=C(/C=C/c1ccccc1Cl)Nc1ccc(Br)c(OCCN2CCC(O)(c3ccccc3)CC2)c1.O=C(O)C(=O)O` was tested, and the Inhibition was 39%.
Work on `COc1cc2[nH]c(-c3ccc(O)cc3)c(C)c(=O)c2c(OC)c1OC` yielded an Inhibition of 1%.
`COCCNCc1cccc(C#Cc2cc3ncnc(Nc4ccc(OCc5cccc(F)c5)c(Cl)c4)c3s2)n1` showed an Inhibition of 35%.
`NCc1ccc(-c2cccc(CNC3CCN(Cc4ccccc4)CC3)c2)cc1.O=C(O)C(F)(F)F` showed an Inhibition of 24%.
